# Laboratory results reported in PubChem BioAssay (Tox21).
# Inconclusive results are not listed. Entries that show only a call come without a potency. Values without a mark were called inactive. Activity calls are given as the source filed them. Unless noted, calls come from the whole dose curve; as a rule, active = well fitted curve in the direction sought with a large enough effect in the repeat runs; inconclusive = weak or mixed curves; inactive = no such curve, though single readings can be large; an effect the other way counts as inactive or inconclusive.
# Tests used:
# [1] = target: Peroxisome proliferator-activated receptor delta (Homo sapiens) (UniProt Q03181); test: qHTS assay to identify small molecule agonists of the peroxisome proliferator-activated receptor delta (PPARd) signaling pathway (AID 743212; calls by dose curve)
# Procedure, shortened: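 Quantitative high-throughput agonist screen in a HEK293H beta-lactamase reporter line under UAS control. Compounds in DMSO, at 37 C. Fluorescence read after 2 h with FRET substrate at room temperature.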
# [2] = qHTS assay to identify small molecule antagonists of the peroxisome proliferator-activated receptor delta (PPARd) signaling pathway - cell viability counter screen (AID 743213); note: nearly all actives have a fitted effect of over 50% in size
# Procedure, shortened: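 In this counter screen, HEK293H cells carrying a UAS-beta-lactamase reporter are co-treated with test compounds and 300 nM L165041 (final) for 17 h at 37 C; cell viability is quantified by CellTiter-Glo luminescence.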
# [3] = target: Bile acid receptor (Homo sapiens) (UniProt Q96RI1); test: qHTS assay to identify small molecule antagonists of the farnesoid-X-receptor (FXR) signaling pathway (AID 743217; active = well fitted inhibition curve with a large enough effect in the signal ratio in the repeat runs, not every such curve was filed as active; the % refers to the signal ratio)
# Procedure, shortened: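 In this cell-based antagonist screen, inhibition of CDCA-driven (50 uM final) UAS-beta-lactamase expression in HEK 293T cells was measured by FRET fluorescence following 16 h compound exposure at 37 °C.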
# [4] = qHTS assay to identify small molecule agonists of the farnesoid-X-receptor (FXR) signaling pathway - cell viability counter screen (AID 743218); note: nearly all actives have a fitted effect of over 45% in size; note: potency is the fitted concentration of half-maximal effect
# Procedure, shortened: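 After 16 h at 37 C with test compounds, FXR-bla HEK 293T cells were given LiveBLAzer B/G substrate for 2 h at RT and then CellTiter-Glo; luminescence was taken after 30 min.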
# [5] = target: Bile acid receptor (Homo sapiens) (UniProt Q96RI1); test: qHTS assay to identify small molecule agonists of the farnesoid-X-receptor (FXR) signaling pathway (AID 743220; active = well fitted activation curve with a large enough effect in the signal ratio in the repeat runs, not every such curve was filed as active; the % refers to the signal ratio)
# Procedure, shortened: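 Beta-lactamase reporter under UAS control in GeneBLAzer FXR HEK 293T cells (5000/well) measured with LiveBLAzer FRET substrate after 2 h at room temperature. Compound exposure lasted 16 h at 37C.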
# [6] = target: Vitamin D3 receptor (Homo sapiens) (UniProt P11473); test: qHTS assay to identify small molecule agonists of the vitamin D receptor (VDR) signaling pathway (AID 743222; calls by dose curve)
# Procedure, shortened: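 VDR-bla cells were seeded, left 4 h, treated with compounds in DMSO for 16 h, incubated 2 h at RT with B/G FRET substrate, and read for fluorescence.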
# [7] = target: Vitamin D3 receptor (Homo sapiens) (UniProt P11473); test: qHTS assay to identify small molecule antagonists of the vitamin D receptor (VDR) signaling pathway (AID 743223; active = well fitted inhibition curve with a large enough effect in the signal ratio in the repeat runs, not every such curve was filed as active; the % refers to the signal ratio)
# Procedure, shortened: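 Agonist 1alpha,25-dihydroxyvitamin D3 (3 nM in well) was added with each compound to VDR-bla cells preincubated 4 h. Cells stood 16 h at 37C, then FRET substrate 2 h at room temperature; fluorescence intensity recorded.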
# [8] = qHTS assay to identify small molecule agonists of the vitamin D receptor (VDR) signaling pathway - cell viability counter screen (AID 743224); note: nearly all actives have a fitted effect of over 50% in size; note: potency is the fitted concentration of half-maximal effect; for activity change, negative = cytotoxicity: series mostly up to about 63 µM
# Procedure, shortened: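 Here cell health was gauged by luminescent ATP detection (CellTiter-Glo, 30 min RT) in VDR-bla cells that had been incubated with test compounds for 16 h at 37C and 5% CO2.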
# [9] = qHTS assay to identify small molecule antagonists of the farnesoid-X-receptor (FXR) signaling pathway - cell viability counter screen (AID 743221; active = well fitted cell-killing curve with a large enough effect in the repeat runs, not every such curve was filed as active; note: nearly all actives have a fitted effect of over 50% in size; note: potency is the fitted concentration of half-maximal effect)
# Procedure, shortened: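 In GeneBLAzer FXR-UAS-bla HEK 293T cells stimulated with 50 uM chenodeoxycholic acid (final), compounds acted for 16 h at 37 C. Viability was assessed afterwards by CellTiter-Glo luminescence.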
# [10] = target: Peroxisome proliferator-activated receptor delta (Homo sapiens) (UniProt Q03181); test: qHTS assay to identify small molecule antagonists of the peroxisome proliferator-activated receptor delta (PPARd) signaling pathway (AID 743215; active = well fitted inhibition curve with a large enough effect in the signal ratio in the repeat runs, not every such curve was filed as active; the % refers to the signal ratio;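 note: cells stimulated with agonist L165041 at 300 nM final during compound exposure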; note: potency is the fitted concentration of half-maximal effect)
# Procedure, shortened: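 With L165041 present at 300 nM final, compounds were incubated 17 h at 37 C on PPARd UAS-bla HEK293H cells. A FRET-based beta-lactamase substrate was then applied for 2 h at room temperature and fluorescence intensity recorded.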
# Sequence of Bile acid receptor (Homo sapiens) (Q96RI1 whole entry, looked up): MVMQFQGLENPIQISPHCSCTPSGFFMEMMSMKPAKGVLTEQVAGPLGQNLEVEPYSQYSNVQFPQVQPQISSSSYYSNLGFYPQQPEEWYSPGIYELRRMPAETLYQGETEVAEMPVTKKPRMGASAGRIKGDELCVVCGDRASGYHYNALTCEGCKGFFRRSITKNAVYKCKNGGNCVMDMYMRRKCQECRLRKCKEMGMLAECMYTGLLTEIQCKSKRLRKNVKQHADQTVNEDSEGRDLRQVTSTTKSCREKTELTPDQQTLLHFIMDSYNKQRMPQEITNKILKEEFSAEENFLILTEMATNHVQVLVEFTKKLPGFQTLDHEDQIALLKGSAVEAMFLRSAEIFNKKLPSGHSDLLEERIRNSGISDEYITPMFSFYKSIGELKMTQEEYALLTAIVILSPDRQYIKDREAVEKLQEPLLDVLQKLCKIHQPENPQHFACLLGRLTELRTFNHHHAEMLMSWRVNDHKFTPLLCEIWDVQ
# Sequence of Peroxisome proliferator-activated receptor delta (Homo sapiens) (Q03181 whole entry, looked up): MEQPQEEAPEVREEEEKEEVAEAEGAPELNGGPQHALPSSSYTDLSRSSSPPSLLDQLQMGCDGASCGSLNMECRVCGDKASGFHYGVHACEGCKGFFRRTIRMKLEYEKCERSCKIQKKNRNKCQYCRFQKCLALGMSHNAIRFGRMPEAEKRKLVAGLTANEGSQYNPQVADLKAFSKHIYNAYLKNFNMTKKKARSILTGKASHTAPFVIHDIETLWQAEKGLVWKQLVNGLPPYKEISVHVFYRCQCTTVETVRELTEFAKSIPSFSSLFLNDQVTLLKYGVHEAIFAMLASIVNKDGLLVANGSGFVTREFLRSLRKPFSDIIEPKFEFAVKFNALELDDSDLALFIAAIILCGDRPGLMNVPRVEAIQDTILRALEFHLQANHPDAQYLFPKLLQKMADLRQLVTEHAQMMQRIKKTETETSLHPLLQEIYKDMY
# Sequence of Vitamin D3 receptor (Homo sapiens) (P11473 whole entry, looked up): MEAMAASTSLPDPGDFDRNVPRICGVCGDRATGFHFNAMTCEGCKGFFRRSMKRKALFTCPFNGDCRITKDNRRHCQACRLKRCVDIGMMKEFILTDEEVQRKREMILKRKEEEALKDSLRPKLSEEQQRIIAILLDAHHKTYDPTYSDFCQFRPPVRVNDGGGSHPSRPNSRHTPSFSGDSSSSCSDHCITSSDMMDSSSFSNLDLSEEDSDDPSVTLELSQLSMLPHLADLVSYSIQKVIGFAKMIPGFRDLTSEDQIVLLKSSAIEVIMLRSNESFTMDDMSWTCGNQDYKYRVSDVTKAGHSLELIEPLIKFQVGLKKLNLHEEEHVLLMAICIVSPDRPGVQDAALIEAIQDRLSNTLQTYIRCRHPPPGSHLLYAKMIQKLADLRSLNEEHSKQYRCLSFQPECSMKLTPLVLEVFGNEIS
smiles,measurement,setting,value
CC[C@H]1OC(=O)[C@H](C)[C@@H](O[C@H]2C[C@@](C)(OC)[C@@H](O)[C@H](C)O2)[C@H](C)[C@@H](O[C@@H]2O[C@H](C)C[C@H](N(C)C)[C@H]2O)[C@](C)(O)C[C@@H](C)/C(=N\OCOCCOC)[C@H](C)[C@@H](O)[C@]1(C)O,outcome,[1],inactive
same,Potency,[2],inactive
same,outcome,[3],inactive
same,Potency,[4],inactive
same,Potency,[5],inactive
same,outcome,[6],inactive
same,outcome,[7],inactive
same,Potency,[8],inactive
CC1=CC[C@@H]2C[C@H]1C2(C)C,activation,[1],0.18% [at 13.2 µM]
same,"viability change, negative = cytotoxic",[2],-2.53% [at 13.7 µM]
same,"viability change, negative = cytotoxic",[4],17.4% [at 13.2 µM]
same,activation,[6],-15.3% [at 13.4 µM]
same,"activity change, negative = cytotoxicity",[8],3.15% [at 13.2 µM]
O=C(c1ccccc1)C1CCC1,outcome,[1],inactive
same,Potency,[2],inactive
same,Potency,[4],inactive
same,Potency,[9],inactive
same,outcome,[6],inactive
same,outcome,[7],inactive
same,Potency,[8],inactive
CC(CCc1ccc(O)cc1)NCCc1ccc(O)c(O)c1 (stereo not given),outcome,[1],inactive
same,Potency,[10],inactive
same,outcome,[3],inactive
same,Potency,[4],inactive
same,Potency,[5],inactive
same,Potency,[9],inactive
COc1ccc(/C=C/C(=O)c2ccc(OC)cc2OC)cc1,outcome,[1],inactive
same,Potency,[10],11.9 µM (active)
same,Potency,[4],inactive
same,Potency,[5],inactive
same,Potency,[9],inactive
same,outcome,[6],inactive
CCCCCCCC/C=C\CCCCCCCC(=O)OCCO,Potency,[2],inactive
same,Potency,[10],inactive
same,Potency,[4],inactive
Nc1nc2ccc(OC(F)(F)F)cc2s1,outcome,[1],inactive
same,Potency,[10],inactive
same,Potency,[9],inactive
same,outcome,[6],inactive
same,outcome,[7],inactive
same,Potency,[8],inactive
CCN(CC)c1cccc(O)c1,Potency,[2],inactive
same,Potency,[10],inactive
same,Potency,[4],inactive
same,Potency,[9],inactive
same,Potency,[8],inactive
C=C(C)C(=O)OCCC(F)(F)C(F)(F)C(F)(F)C(F)(F)C(F)(F)C(F)(F)F,Potency,[2],inactive
same,outcome,[3],inactive
same,Potency,[4],inactive
same,Potency,[9],inactive
same,outcome,[6],inactive
same,outcome,[7],inactive
same,Potency,[8],inactive
CCNc1nc(N)nc(Cl)n1,outcome,[1],inactive
same,Potency,[10],inactive
same,Potency,[4],inactive
same,Potency,[9],inactive
same,outcome,[6],inactive
same,Potency,[8],inactive
COc1cc(NCc2ccc3nc(N)nc(N)c3c2C)cc(OC)c1OC,outcome,[1],inactive
same,Potency,[10],inactive
same,outcome,[6],inactive
same,outcome,[7],inactive
same,Potency,[8],0.15 µM (active)
O=C(O)/C=C/c1ccc(O)c(O)c1,Potency,[2],inactive
same,Potency,[10],inactive
same,outcome,[3],inactive
same,Potency,[4],inactive
same,Potency,[5],inactive
same,Potency,[9],inactive
same,outcome,[7],inactive
CC1CCc2nccnc21 (stereo not given),outcome,[1],inactive
same,Potency,[10],inactive
same,Potency,[4],inactive
same,Potency,[9],inactive
same,outcome,[6],inactive
same,outcome,[7],inactive
same,Potency,[8],inactive
Oc1ccc2c(c1)Cc1ccccc1-2,Potency,[2],inactive
same,Potency,[10],inactive
same,Potency,[9],inactive
same,outcome,[7],inactive
COC(C)(C)OC,outcome,[1],inactive
same,outcome,[3],inactive
same,Potency,[5],inactive
same,Potency,[9],inactive
same,outcome,[6],inactive
same,outcome,[7],inactive
same,Potency,[8],inactive
CCCCC[C@H](O)/C=C/[C@H]1[C@H](O)CC(=O)[C@@H]1C/C=C\CCCC(=O)O,Potency,[2],inactive
same,Potency,[10],inactive
same,Potency,[4],inactive
same,Potency,[9],inactive
same,outcome,[6],inactive
O=NN(CCCl)C(=O)NCCCl,outcome,[1],inactive
same,Potency,[10],inactive
same,Potency,[4],inactive
same,Potency,[9],inactive
O=C(O)c1cccc(Oc2ccccc2)c1,Potency,[2],inactive
same,Potency,[10],inactive
same,Potency,[4],inactive
same,Potency,[9],inactive
same,outcome,[7],inactive
same,Potency,[8],inactive
Cc1cc(CCC(=O)OCCOCCOCCOC(=O)CCc2cc(C)c(O)c(C(C)(C)C)c2)cc(C(C)(C)C)c1O,Potency,[2],inactive
same,outcome,[3],inactive
same,Potency,[4],inactive
same,Potency,[5],inactive
same,Potency,[9],inactive
Cc1ccc2c(c1)CCCN2,outcome,[1],inactive
same,Potency,[10],inactive
same,Potency,[9],inactive
Nc1cccc2c(N)cccc12,outcome,[1],inactive
same,outcome,[3],inactive
same,Potency,[8],inactive
COc1cc(NC(C)CCCN)c2ncccc2c1 (stereo not given),outcome,[1],inactive
same,Potency,[10],inactive
same,Potency,[4],inactive
same,Potency,[9],inactive
same,outcome,[6],inactive
same,outcome,[7],inactive
same,Potency,[8],inactive
CS(=O)(=O)c1ccc([C@@H](C[C@H]2CCC(=O)C2)C(=O)Nc2cnccn2)cc1Cl,outcome,[1],inactive
same,Potency,[4],inactive
same,Potency,[9],inactive
same,outcome,[6],inactive
same,Potency,[8],inactive
O=C(O)c1cc(Cl)cc(Cl)c1O,Potency,[2],inactive
same,Potency,[10],inactive
same,outcome,[6],inactive
same,outcome,[7],inactive
same,Potency,[8],inactive
Cc1ccc(Nc2c(F)cccc2Cl)c(CC(=O)O)c1,outcome,[1],inactive
same,outcome,[3],inactive
same,Potency,[4],inactive
same,Potency,[9],inactive
same,Potency,[8],inactive
Cc1c(C2(c3cc(Br)c(O)c(Br)c3C)OS(=O)(=O)c3ccccc32)cc(Br)c(O)c1Br,Potency,[2],inactive
same,outcome,[3],inactive
same,Potency,[4],16.9 µM (active)
same,Potency,[5],inactive
same,Potency,[9],16.9 µM (active)
same,outcome,[7],inactive
same,Potency,[8],inactive
CC(C)C(=O)OCCOc1ccccc1,outcome,[1],inactive
same,Potency,[10],inactive
same,Potency,[9],inactive
same,outcome,[6],inactive
same,outcome,[7],inactive
same,Potency,[8],inactive
CCN(CC)CCNC(=O)c1cc(Cl)c(N)cc1OC,Potency,[2],inactive
same,outcome,[3],inactive
same,Potency,[4],inactive
same,Potency,[5],inactive
same,Potency,[9],inactive
same,outcome,[6],inactive
same,outcome,[7],inactive
same,Potency,[8],inactive
CC(=O)OCC(=O)[C@@]1(OC(C)=O)[C@@H](C)C[C@H]2[C@@H]3C[C@H](F)C4=CC(=O)C=C[C@]4(C)[C@@]3(F)[C@@H](O)C[C@@]21C,Potency,[2],inactive
same,Potency,[10],inactive
same,Potency,[4],inactive
same,Potency,[9],inactive
same,outcome,[7],inactive
same,Potency,[8],inactive
CNC1CCCN(c2c(F)cc3c(=O)c(C(=O)O)cn(C4CC4)c3c2OC)C1 (stereo not given),Potency,[2],inactive
same,outcome,[3],inactive
same,Potency,[5],inactive
same,Potency,[9],inactive
same,outcome,[6],inactive
same,outcome,[7],inactive
